Structures are written as SMILES. In all, about 360,000 compounds went through this assay and about 10,000 (2.8%) were called active. Not shown: some 4% with an inconclusive outcome. The full list was thinned out, with actives kept by preference. Where a structure was tested more than once in an assay, its records may differ in their call. Values without a mark were called inactive. The call rests on the fitted dose curve; in most records, active means well fitted inhibition curve with a large enough effect; inconclusive means small, poorly fitted or top-dose-only effect; inactive means flat fitted curve, though single readings scatter.
On the % scale 0 is the no-effect control and ±100 the full control effect; potency means the concentration at half of the fitted maximal effect.

Serine/threonine-protein kinase PLK1 (Homo sapiens), sequence (P53350 whole entry, looked up, the tested form may be a part): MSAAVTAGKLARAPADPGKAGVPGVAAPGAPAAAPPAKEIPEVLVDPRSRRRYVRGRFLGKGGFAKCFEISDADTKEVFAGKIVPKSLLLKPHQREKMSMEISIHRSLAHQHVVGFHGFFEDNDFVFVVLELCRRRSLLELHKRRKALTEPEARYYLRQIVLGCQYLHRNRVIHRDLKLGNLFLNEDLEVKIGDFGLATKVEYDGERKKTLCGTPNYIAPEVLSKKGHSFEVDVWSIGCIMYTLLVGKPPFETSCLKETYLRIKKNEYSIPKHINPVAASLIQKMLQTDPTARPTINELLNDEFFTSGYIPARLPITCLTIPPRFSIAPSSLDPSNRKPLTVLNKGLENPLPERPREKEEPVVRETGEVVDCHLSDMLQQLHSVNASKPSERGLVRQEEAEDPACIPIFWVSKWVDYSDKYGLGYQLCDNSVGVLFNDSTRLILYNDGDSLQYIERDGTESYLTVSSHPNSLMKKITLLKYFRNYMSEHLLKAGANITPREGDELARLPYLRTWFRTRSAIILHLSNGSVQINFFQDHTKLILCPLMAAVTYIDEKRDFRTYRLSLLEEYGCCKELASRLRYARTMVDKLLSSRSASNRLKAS

The target in the assay is Serine/threonine-protein kinase PLK1 (Homo sapiens) (UniProt P53350). Nature of the assay: qHTS for Inhibitors of PLK1-PDB (polo-like kinase 1 - polo-box domain): Primary Screen. Further: nearly all actives have a fitted effect of over 65% in size. On max response, negative = inhibition: series mostly up to about 57 µM. The conditions noted are these: Plk1 PBD binding of FITC phosphopeptide, fluorescence polarization. An excerpt:
The polo-like kinase 1 (Plk1) is a member of a conserved subfamily of serine / threonine protein kinases that plays a pivotal roles in cell proliferation. It has a C-terminal non-catalytic region called the polo-box domain (PBD) that plays a crucial role in the subcellular localization of the Plk1. […] Furthermore, depletion of the overexpressed Plk1 by RNAi efficiently induces apoptotic cell death in cancer and reduces tumor growth in mouse xenograft models. Thus, targeting Plk1 is an appealing strategy for anti-cancer therapy. Therefore, this project aimed to screen the Molecular Libraries Small Molecule Repository (MLSMR) using a novel approach to find inhibitors that target the Plk1 PBD instead of the conventional N-terminal catalytic domain. This project employed a fluorescence polarization (FP) assay using a FITC-conjugated phospho-9-mer (p-9-mer) peptide and purified human Plk1 PBD protein. The identified small molecule inhibitors of Plk1 PBD can then further be developed into useful tools for biomedical and clinical research that complements or replaces current relevant disease therapy. NIH Chemical Genomics Center [NCGC] NIH Molecular Libraries Probe Centers Network [MLPCN] MLPCN Grant: MH100728 Assay Submitter (PI): Kyung Lee, NCI
Four microliter of 25 nM FITC-p-9-mer + 60 nM Plk1 PBD in buffer solution (final concentrations 25 nM and 60 nM respectively) or 4 uL of 25 nM FITC-p-9-mer (final concentration 25 nM) in buffer will be dispensed into a 1,536 Greiner medium-binding black solid plate. Small molecules at final concentrations of 18 nM to 57 uM and positive control phospho-9-mer (sequence: Ac-PPLHSpTAI-NH2) at final concentrations 26 nM to 57 uM and phospho-13-mer (sequence: Ac-[…]pTAI-NH2) at final concentrations of 1 nM to 2.3 uM will be pin-transferred (23 nL) to the plate via a Kalypsys pin-tool robotics equipped with a 1,536-pin array. The reaction plate will be centrifuged for 1 min at 1000 rpm and incubated at room temperature for 10 min. The FITC fluorescence signals will be read using the PerkinElmer ViewLux plate reader at 480 / 20 nm excitation and 540 / 20 nm S and P polarization emission wavelengths. Reagent bottles will be kept submerged into 4 °C recirculating chiller bath and all liquid lines will be covered with aluminum foil to minimize degradation. Library plates will be screened starting from the lowest to the highest concentrations to minimize compound carryover. Vehicle only plates, with DMSO being pin-transferred instead of compound solutions, will be included regularly throughout the screen to record any systematic shifts in assay signal.
In general terms: Quantitative high-throughput screening tests each substance at several concentrations.
As for `COCCCNc1ccn2nc(-c3ccc(CC(C)C)cc3)cc2n1`, the max response, negative = inhibition was -1.25%.

Turning to `Cc1nn2c(c1-c1ccccc1)N=C(c1ccco1)CC2c1ccccc1` (centres undefined), the Potency was 42.3 µM (active) and the max response, negative = inhibition is 2.38%.

With `CCOC(=O)[C@]12CCCC=C1N(Cc1cccc3ccccc13)C(=O)[C@H](CC(=O)NCC13CC4CC(CC(C4)C1)C3)C2`, the max response, negative = inhibition was -3.19%.

Turning to `O=C(NNS(=O)(=O)c1ccc(F)cc1)c1cnccn1`, the max response, negative = inhibition is -1.36%.

As for `COc1cccc(N2C(=O)CC(N3CCc4ccccc4C3)C2=O)c1` (centres undefined), the max response, negative = inhibition is -2.65%.

For the compound `N#Cc1cccc(CN2CCC(=O)N(CCO)CC2)c1`, the max response, negative = inhibition was -6.69%.

With `CC1(C(=O)O)CCN1C(=O)/C=C/c1ccccc1` (centres undefined), the max response, negative = inhibition was -4.73%.

Take `CC1CN(C(=O)c2cccc(NS(=O)(=O)c3ccc(Br)cc3)c2)CC(C)O1` (centres undefined): the max response, negative = inhibition was -2.62%.

`COc1cc(-c2n[nH]c(=S)n2Cc2ccccc2)cc(OC)c1OC`: the max response, negative = inhibition is -6.45%.

Regarding `COc1ccc(Sc2ccc(NC(=O)c3cccc(Cl)c3)cc2C#N)cc1`, the max response, negative = inhibition was 2.16%.

In the case of `Cc1ccc(Cl)c(OCC(=O)N2CCc3ccccc3C2)c1`, the max response, negative = inhibition was -3.49%.

In the case of `COc1ccc(-c2nnc(SCC(=O)Nc3cccnc3Cl)n2C)cc1`, the max response, negative = inhibition is -2.41%.

Consider `Cc1ccc(-c2ccc(CN3C(C)C(=O)N(Cc4cn(CCC5OCCCO5)nn4)CCS3(=O)=O)cc2)cc1` (centres undefined), for which the max response, negative = inhibition is -2.81%.

`O=C1Nc2ccccc2-n2nnnc2C1N1CCN(c2cccc(C(F)(F)F)n2)CC1` (centres undefined): the max response, negative = inhibition is -6.8%.

As to `Cc1nn(CC(=O)N2CCCCC2)c(=O)c2nn(-c3ccccc3)c(C)c12`, the max response, negative = inhibition was -14.5%.

As to `FC(F)(F)C1CCCN(c2nsc3ccccc23)C1` (centres undefined), the Potency is 1.5 µM (active).

Consider `CCN(CC)S(=O)(=O)c1ccc(NC(=O)c2cnc(C)cn2)cc1`, for which the max response, negative = inhibition is 1.21%.

Regarding `CN(C(=O)COC(=O)c1ccc(Br)o1)c1c(N)n(Cc2ccccc2)c(=O)[nH]c1=O`, the max response, negative = inhibition is 2.32%.

Consider `CCCCCn1nnnc1-c1nc2cc3ccccc3cc2[nH]c1=O`, for which the max response, negative = inhibition was -6.28%.

For `O=C(CSc1nc2ccccc2c(=O)[nH]1)Nc1nc(-c2ccc(Br)cc2)cs1`, the max response, negative = inhibition is -29%.

For the compound `COC(=O)Cc1ccc(OC2(C)CCN(Cc3ccc4c(c3)OCCO4)C2)cc1` (centres undefined), the max response, negative = inhibition is -7.87%.

As for `CCOC(=O)c1cc(-c2sc(NC(=O)c3ccccc3)nc2C)n(Cc2ccccc2)n1`, the max response, negative = inhibition was 7.73%.

`COc1cccc(CNc2nc3cc(-c4csc5ccccc45)sc3c(=O)n2C)c1`: the max response, negative = inhibition was -2.77%.

`COc1ccc(S(=O)(=O)Nc2ccc3cn[nH]c3c2)cc1[N+](=O)[O-]`: the max response, negative = inhibition is -11.6%.

Consider `CN(C)c1ccc(C(=S)N2CCN(C(=S)Nc3ccc(Cl)cc3)CC2)cc1`, for which the Potency is 6.7 µM (active).

Regarding `O=[N+]([O-])c1cccc(C=NN=Cc2ccccc2O)c1`, the max response, negative = inhibition is -3.02%.

With `O=C(c1ccc[nH]c1=S)N1CCN(S(=O)(=O)c2ccc(Br)cc2Cl)CC1`, the Potency was 26.7 µM (active).

Regarding `CCCCCCn1c(=O)n2n(c1=O)C[C@]1(OC(=O)NCc3ccc(OC)c(OC)c3)CN(S(=O)(=O)c3ccc(C)cc3)C[C@]1(O)C2`, the max response, negative = inhibition is -2.55%.

For `CCCCC(=O)NNC(=S)NC(=O)C(c1ccccc1)c1ccccc1`, the Potency is 26.7 µM (active).

As to `CCOC(=O)N1CCN(C(c2cccnc2)c2ccc3cccnc3c2O)CC1` (centres undefined), the Potency is 5.97 µM (active).

For `C=CCn1c(SCc2ccccc2)nc2c1c(=O)[nH]c(=O)n2C`, the Potency is 26.7 µM (active).

With `COc1ccc(-c2cc(C(=O)N/N=C/c3cccnc3)c3ccccc3n2)c(OC)c1`, the max response, negative = inhibition was 1.56%.

With `Cc1ccc(NC(=O)Cn2c(C)csc2=O)cc1`, the max response, negative = inhibition is -1.66%.

In the case of `CCOC(=O)C1(C)NC(c2ccco2)C2C(=O)N(c3ccccc3)C(=O)C21` (centres undefined), the max response, negative = inhibition is -2.81%.

Take `CCOC(=O)CSc1ncc(-c2cccc(Cl)c2)cn1`: the max response, negative = inhibition is -7.44%.

Turning to `CCN(CC)S(=O)(=O)c1ccc(NC(=O)c2cccnc2Cl)c(NC(=O)c2cccnc2Cl)c1`, the Potency was 23.8 µM (active).

As to `COC(=O)C[C@@H]1C=C[C@@H](NC(=O)c2cccnc2)[C@@H](CO)O1`, the max response, negative = inhibition was -16.8%.

For `NS(=O)(=O)c1ccc(NC(=O)/C=C/c2ccccc2Cl)cc1`, the max response, negative = inhibition was 2.86%.

For `COc1cc2nnn(-c3ccncc3)c2cc1OC`, the max response, negative = inhibition is -2.85%.

For the compound `COc1ccc(N2C(=O)CC(SC(C)C)C2=O)cc1` (centres undefined), the max response, negative = inhibition was -4.56%.

Take `CN1CCN(C(=O)c2ccc(-c3ccc(Br)cc3)o2)CC1`: the max response, negative = inhibition is -2.57%.

`CC(C)c1cc(Cn2c3ccccc3c(=O)n2C(C)Cn2cc(C3CC3)nn2)on1` (centres undefined): the max response, negative = inhibition is -4.91%.

`O=C(c1cc(C2CCCCN2S(=O)(=O)c2ccccc2)on1)N1CCOCC1` (centres undefined): the max response, negative = inhibition is 3.83%.
